PubChem BioAssay (Tox21)
Several values for one entry are separate records, joined by “and”; a condition that tells them apart may be missing. Identical values can stand only once. Records with an inconclusive call do not appear. A call without a number means that no potency is given here. Activity calls are given as the source filed them. Unless noted, calls come from the whole dose curve; as a rule, active = well fitted curve in the direction sought with a large enough effect in the repeat runs; inconclusive = weak or mixed curves; inactive = flat fitted curve, though single readings scatter.

Assays:
[1] = qHTS assay to test for compound auto fluorescence at 460 nm (blue) in HEK293 cell free culture (AID 720681); note: potency is the fitted concentration of half-maximal effect
In short: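 Blue fluorescence (Ex 405/Em 460 nm, triamterene-equivalent) was read immediately after pin transfer of compound or DMSO into medium (DMEM, 10% FBS) without cells.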

[2] = qHTS assay to test for compound auto fluorescence at 535 nm (green) in HEK293 cell free culture (AID 720682)
In short: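 Intrinsic compound fluorescence is measured in culture medium containing 10% FBS, with excitation at 485 nm and detection at 535 nm, referenced to fluorescein.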

[3] = qHTS assay to test for compound auto fluorescence at 590 nm (red) in HEK293 cell free culture (AID 720683)
In short: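 Red-channel autofluorescence of compounds in culture medium (DMEM, 10% FBS), no cells, measured at 540/590 nm. Rose Bengal sodium is the reference fluorophore for equivalence.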

[4] = qHTS assay to test for compound auto fluorescence at 590 nm (red) in HepG2 cell free culture (AID 720684)
In short: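 Plate contents were MEM with 10% FBS plus test compound or DMSO, no cells. Fluorescence was recorded with 540 nm excitation and 590 nm emission.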

[5] = qHTS assay to test for compound auto fluorescence at 460 nm (blue) in HepG2 cell free culture (AID 720685)
In short: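 Compound (23 nL) or DMSO pinned into cell-free MEM with 10% FBS; blue fluorescence read at 405/460 nm excitation/emission, expressed as auto-fluorescence equivalency to triamterene.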

[6] = qHTS assay to test for compound auto fluorescence at 460 nm (blue) in HepG2 cells (AID 720687)
In short: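 Blue-channel autofluorescence (Ex/Em 405/460 nm, triamterene-equivalent) was measured after 1 hr compound exposure at 37 C, 5% CO2. Cells were HepG2, plated overnight at 37 C in MEM plus 10% FBS.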

[7] = target: Glucocorticoid receptor (Homo sapiens) (UniProt P04150); test: qHTS assay to identify small molecule agonists of the glucocorticoid receptor (GR) signaling pathway (AID 720691; active = well fitted activation curve with a large enough effect in the signal ratio in the repeat runs, not every such curve was filed as active; the % refers to the signal ratio)
Glucocorticoid receptor (Homo sapiens), sequence (P04150 whole entry, looked up): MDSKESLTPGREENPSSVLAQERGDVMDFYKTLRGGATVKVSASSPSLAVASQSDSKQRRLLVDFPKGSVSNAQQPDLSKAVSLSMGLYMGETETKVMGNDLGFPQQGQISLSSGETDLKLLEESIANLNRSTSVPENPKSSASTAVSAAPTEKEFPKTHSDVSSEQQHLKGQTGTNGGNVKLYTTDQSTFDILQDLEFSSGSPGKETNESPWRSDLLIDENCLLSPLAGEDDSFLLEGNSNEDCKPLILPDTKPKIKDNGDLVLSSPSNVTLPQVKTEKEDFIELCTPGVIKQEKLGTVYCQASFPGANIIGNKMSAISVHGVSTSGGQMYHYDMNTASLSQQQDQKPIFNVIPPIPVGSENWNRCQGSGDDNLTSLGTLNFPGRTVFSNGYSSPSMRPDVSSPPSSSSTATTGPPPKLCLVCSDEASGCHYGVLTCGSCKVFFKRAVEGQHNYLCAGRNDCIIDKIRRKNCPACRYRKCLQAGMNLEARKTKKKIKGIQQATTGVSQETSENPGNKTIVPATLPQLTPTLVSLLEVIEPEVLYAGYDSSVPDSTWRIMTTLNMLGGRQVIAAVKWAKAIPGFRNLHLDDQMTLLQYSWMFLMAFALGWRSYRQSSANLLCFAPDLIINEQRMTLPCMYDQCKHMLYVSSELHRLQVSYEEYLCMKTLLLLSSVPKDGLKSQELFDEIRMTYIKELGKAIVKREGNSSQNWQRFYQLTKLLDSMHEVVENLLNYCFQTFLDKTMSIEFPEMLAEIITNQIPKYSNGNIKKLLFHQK
In short: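 Beta-lactamase reporter activity, read as fluorescence intensity, was measured in GR-bla HeLa cells exposed to compounds for 18 h at 37 C and then loaded with LiveBLAzer B/G FRET substrate for 2 h at room temperature.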

[8] = target: Glucocorticoid receptor (Homo sapiens) (UniProt P04150); test: qHTS assay to identify small molecule antagonists of the glucocorticoid receptor (GR) signaling pathway (AID 720692; active = well fitted inhibition curve with a large enough effect in the signal ratio in the repeat runs, not every such curve was filed as active; the % refers to the signal ratio; note: potency is the fitted concentration of half-maximal effect)
In short: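 Fluorescence from cleaved LiveBLAzer B/G FRET substrate reports GRE-driven beta-lactamase in HeLa cells; compounds are tested against 5 nM dexamethasone (final) over 18 h at 37 C, substrate incubation 2 h at room temperature.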

[9] = qHTS assay to test for compound auto fluorescence at 535 nm (green) in HepG2 cell free culture (AID 720686)

Structure (SMILES) | Potency [1] | outcome [2] | outcome [3] | outcome [4] | Potency [5] | Potency [6] | Potency [7] | Potency [8] | outcome [9]
CC(C)(C)OO | inactive | inactive | inactive | inactive | inactive | inactive | – | – | –
CC(C)CCCCCOC(=O)c1ccccc1C(=O)OCCCCCC(C)C | inactive | inactive | inactive | inactive | inactive | inactive | inactive | inactive | –
O=C(O)c1cc[c]([Hg][Cl])cc1 | inactive | inactive | inactive | inactive | inactive | inactive | – | inactive | inactive
CC(C)CCCCCCCOP(=O)(Oc1ccccc1)Oc1ccccc1 | inactive | inactive | inactive | inactive | inactive | inactive | inactive | inactive | –
CCCCCCCCCCCCCCCC[N+](C)(C)C | inactive | inactive | inactive | inactive | inactive | inactive | – | – | inactive
CCCN(CCC)c1c([N+](=O)[O-])cc(S(N)(=O)=O)cc1[N+](=O)[O-] | inactive | inactive | inactive | inactive | inactive | inactive | – | – | –
CC(C)CC(C)Nc1ccc(Nc2ccccc2)cc1 (stereo not drawn) | – | inactive | inactive | inactive | inactive | inactive | – | – | inactive
CC(C)CC(C)N (stereo not drawn) | inactive | – | inactive | inactive | inactive | inactive | inactive | inactive | inactive
Cc1c(Cl)c(=O)oc2cc(OP(=O)(OCCCl)OCCCl)ccc12 | 12.6 µM (active) | inactive | inactive | inactive | – | – | inactive | inactive | –
CC(C)C1CCC(Cc2ccc(Cl)cc2)C1(O)Cn1cncn1 (stereo not drawn) | inactive | – | inactive | inactive | inactive | inactive | – | – | inactive
Oc1ccc(C(=C(Cl)Cl)c2ccc(O)cc2)cc1 | inactive | inactive | inactive | inactive | inactive | inactive | – | – | inactive
CC(=O)[O-].CC(=O)[O-].O.O.[Cd+2] | – | – | inactive | inactive | inactive | inactive | – | – | –
CN(C)CCc1c[nH]c2ccc(O)cc12 | inactive | inactive | inactive | inactive | inactive | inactive | inactive | – | inactive
Cc1cc(C)c(C2=C(OC(=O)CC(C)(C)C)C3(CCCC3)OC2=O)c(C)c1 | – | inactive | inactive | inactive | inactive | inactive | inactive | – | inactive
CC(C)(C)c1cc([N+](=O)[O-])cc(C(C)(C)C)c1O | – | inactive | inactive | inactive | inactive | inactive | – | – | inactive
Oc1c(Cl)c(Cl)cc(Cl)c1Cl | inactive | – | inactive | inactive | inactive | inactive | – | – | inactive
Oc1cc(Cl)c(Cl)c(Cl)c1 | inactive | inactive | inactive | inactive | inactive | inactive | inactive | – | inactive
CN(C)CCc1c[nH]c2cccc(O)c12 | – | inactive | inactive | inactive | inactive | inactive | inactive | inactive | inactive

Structure (SMILES) | Potency [1] | outcome [2] | outcome [3] | outcome [4] | Potency [5] | Potency [6] | Potency [7] | Potency [8] | outcome [9]
ClC(Cl)=C(c1ccc(Cl)cc1)c1ccc(Cl)cc1 | – | inactive | inactive | inactive | inactive | inactive | inactive | inactive | –
O=C(CBr)c1ccc(O)cc1 | inactive | inactive | inactive | inactive | inactive | inactive | inactive | inactive | inactive
S=C=Nc1cccc2ccccc12 | inactive | inactive | inactive | inactive | inactive | inactive | – | 17.2 µM (active) | inactive
CCOCCOC(C)=O | – | – | inactive | inactive | inactive | inactive | inactive | – | –
C[C@]12CC[C@@H]3c4ccc(OC(=O)N(CCCl)CCCl)cc4CC[C@H]3[C@@H]1CC[C@@H]2O | inactive | – | inactive | inactive | inactive | inactive | inactive | inactive | –
c1ccc(OCC2CO2)cc1 (stereo not drawn) | inactive | inactive | inactive | inactive | inactive | inactive | inactive | inactive | inactive
C[C@H]1CC[C@@H]2[C@@H](C)[C@H]3[C@H](C[C@H]4[C@@H]5CC=C6CC(O[C@@H]7O[C@H](CO)[C@H](O)[C@H](O[C@@H]8O[C@H](CO)[C@@H](O)[C@H](O)[C@H]8O)[C@H]7O[C@H]7O[C@@H](C)[C@H](O)[C@@H](O)[C@H]7O)CC[C@]6(C)[C@H]5CC[C@]34C)N2C1 (stereo partly drawn) | inactive | inactive | inactive | inactive | inactive | inactive | inactive | inactive | inactive
COc1ccc(OC)c(CC(C)N)c1 (stereo not drawn) | inactive | inactive | inactive | inactive | inactive | inactive | – | – | inactive
O=C/C(Cl)=C(/Cl)C(=O)O | – | inactive | inactive | inactive | inactive | inactive | – | 48.9 µM (active) and 49 µM (active) | –
CC(Cc1ccc(C(C)(C)C)cc1)CN1C[C@@H](C)O[C@@H](C)C1 (stereo partly drawn) | inactive | inactive | inactive | inactive | inactive | inactive | inactive | inactive | inactive
Cc1cc(C(F)(C(F)(F)F)C(F)(F)F)ccc1NC(=O)c1cccc(I)c1C(=O)NC(C)(C)CS(C)(=O)=O | inactive | inactive | inactive | inactive | inactive | inactive | inactive | – | inactive
NNC(=O)c1ccccc1 | inactive | inactive | inactive | inactive | inactive | inactive | inactive | – | inactive
C[C@@H]1O[C@@H](O[C@H]2C[C@@H](O)[C@]3(CO)[C@H]4[C@H](O)C[C@]5(C)[C@@H](C6=CC(=O)OC6)CC[C@]5(O)[C@@H]4CC[C@]3(O)C2)[C@H](O)[C@H](O)[C@H]1O | inactive | inactive | inactive | inactive | inactive | inactive | inactive | 0.268 µM (active) | inactive
CSCCCN=C=S | – | – | inactive | inactive | inactive | inactive | inactive | – | inactive
O=C(CCCN1CCC2(CC1)C(=O)NCN2c1ccccc1)c1ccc(F)cc1 | inactive | inactive | inactive | inactive | inactive | inactive | inactive | inactive | inactive
[Cl][Sb]([Cl])[Cl] | inactive | inactive | inactive | inactive | inactive | inactive | – | – | inactive
CNC(C)Cc1ccc2c(c1)OCO2 (stereo not drawn) | inactive | inactive | inactive | inactive | inactive | inactive | – | – | inactive
